Laboratory results published in PubChem BioAssay AID1159580 (chemical genetic matrix, 2015).
Among all 5,500 compounds or so, about 2,000 (36%) were called active. Roughly 18% stayed inconclusive and do not appear here. No stated cut-off is given here; in the data, active means normalized growth mostly below about 0.91 (no sharp cut-off); inconclusive means no clear call, values can overlap the other calls; inactive means mostly above about 0.92. The list shows a part of the results.

Test: chemical genetic growth profiling, strain panel (AID 1159580);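 further: tested at 20 µM; growth read once vehicle control cultures reached saturation at 30 °C; 1 = growth at the plate median or of vehicle wells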
Details: growth OD

Measured: normalized growth

Cc1cc(=O)c2c(O)c(C)c(O)cc2o1
active: S. cerevisiae deletion strains, locus YKR001C, strain vps1, stronger effect = lower value 0.888 | S. cerevisiae deletion strains, locus YPR163C, strain tif3, stronger effect = lower value 0.866
inactive: S. cerevisiae deletion strains, locus YJL187C, strain SWE1, stronger effect = lower value 1 | S. cerevisiae deletion strains, locus YJR043C, strain POL32, stronger effect = lower value 0.992 | S. cerevisiae deletion strains, locus YKL009W, strain mrt4, stronger effect = lower value 0.961 | S. cerevisiae deletion strains, locus YKL068W, stronger effect = lower value 1 | S. cerevisiae deletion strains, locus YKL085W, strain MDH1 (second series), stronger effect = lower value 0.996 | S. cerevisiae deletion strains, locus YKL085W, strain MDH1, stronger effect = lower value 0.996 | S. cerevisiae deletion strains, locus YKL160W, strain elf1, stronger effect = lower value 1.02 | S. cerevisiae deletion strains, locus YKR026C, strain gcn3, stronger effect = lower value 1.02 | S. cerevisiae deletion strains, locus YKR091W, strain srl3, stronger effect = lower value 1.02 | S. cerevisiae deletion strains, locus YLL001W, strain dnm1, stronger effect = lower value 1.02 | S. cerevisiae deletion strains, locus YLL026W, stronger effect = lower value 1.01 | S. cerevisiae deletion strains, locus YLL041C, strain sdh2, stronger effect = lower value 1.02 | S. cerevisiae deletion strains, locus YLR027C, strain aat2, stronger effect = lower value 1 | S. cerevisiae deletion strains, locus YLR039C, strain RIC1, stronger effect = lower value 1.1 | S. cerevisiae deletion strains, locus YLR058C, strain SHM2, stronger effect = lower value 0.978 | S. cerevisiae deletion strains, locus YLR102C, strain apc9, stronger effect = lower value 0.976 | S. cerevisiae deletion strains, locus YLR221C, strain rsa3, stronger effect = lower value 1.01 | S. cerevisiae deletion strains, locus YLR258W, strain gsy2, stronger effect = lower value 1.01 | S. cerevisiae deletion strains, locus YLR262C, strain YPT6 (second series), stronger effect = lower value 1.01 | S. cerevisiae deletion strains, locus YLR262C, strain YPT6, stronger effect = lower value 1.12 | S. cerevisiae deletion strains, locus YLR268W, strain sec22, stronger effect = lower value 0.957 | S. cerevisiae deletion strains, locus YLR320W, strain mms22, stronger effect = lower value 1.04 | S. cerevisiae deletion strains, locus YLR330W, strain CHS5, stronger effect = lower value 0.998 | S. cerevisiae deletion strains, locus YLR342W, strain FKS1, stronger effect = lower value 1.01 | S. cerevisiae deletion strains, locus YLR357W, strain rsc2, stronger effect = lower value 1.02 | S. cerevisiae deletion strains, locus YLR370C, strain arc18, stronger effect = lower value 1.04 | S. cerevisiae deletion strains, locus YLR371W, strain rom2, stronger effect = lower value 0.954 | S. cerevisiae deletion strains, locus YLR384C, strain iki3, stronger effect = lower value 1.01 | S. cerevisiae deletion strains, locus YLR418C, strain cdc73, stronger effect = lower value 0.854 | S. cerevisiae deletion strains, locus YML016C, strain PPZ1, stronger effect = lower value 1.01 | S. cerevisiae deletion strains, locus YML032C, strain rad52, stronger effect = lower value 0.929 | S. cerevisiae deletion strains, locus YML120C, strain ndi1, stronger effect = lower value 1.02 | S. cerevisiae deletion strains, locus YML124C, strain tub3, stronger effect = lower value 0.99 | S. cerevisiae deletion strains, locus YMR058W, strain fet3, stronger effect = lower value 1.03 | S. cerevisiae deletion strains, locus YMR078C, strain ctf18, stronger effect = lower value 0.983 | S. cerevisiae deletion strains, locus YMR125W, strain sto1, stronger effect = lower value 0.989 | S. cerevisiae deletion strains, locus YMR129W, stronger effect = lower value 1.02 | S. cerevisiae deletion strains, locus YMR205C, strain PFK2, stronger effect = lower value 1.01 | S. cerevisiae deletion strains, locus YMR223W, strain ubp8, stronger effect = lower value 0.963 | S. cerevisiae deletion strains, locus YMR231W, strain pep5, stronger effect = lower value 1.02 | S. cerevisiae deletion strains, locus YMR307W, strain GAS1, stronger effect = lower value 0.989 | S. cerevisiae deletion strains, locus YNL067W, strain RPL9B, stronger effect = lower value 0.971 | S. cerevisiae deletion strains, locus YNL071W, strain lat1, stronger effect = lower value 1.02 | S. cerevisiae deletion strains, locus YNL128W, strain TEP1, stronger effect = lower value 0.993 | S. cerevisiae deletion strains, locus YNL209W, strain ssb2, stronger effect = lower value 1.02 | S. cerevisiae deletion strains, locus YNL233W, strain BNI4, stronger effect = lower value 0.956 | S. cerevisiae deletion strains, locus YNL248C, strain rpa49, stronger effect = lower value 1.01 | S. cerevisiae deletion strains, locus YNL250W, strain rad50, stronger effect = lower value 0.967 | S. cerevisiae deletion strains, locus YNL271C, strain bni1, stronger effect = lower value 0.993 | S. cerevisiae deletion strains, locus YNL298W, strain CLA4, stronger effect = lower value 0.969 | S. cerevisiae deletion strains, locus YNL307C, strain MCK1, stronger effect = lower value 0.971 | S. cerevisiae deletion strains, locus YNL322C, strain KRE1 (second series), stronger effect = lower value 1.02 | S. cerevisiae deletion strains, locus YNL322C, strain KRE1, stronger effect = lower value 0.994 | S. cerevisiae deletion strains, locus YNR049C, strain mso1, stronger effect = lower value 1.01 | S. cerevisiae deletion strains, locus YNR052C, strain pop2, stronger effect = lower value 0.987 | S. cerevisiae deletion strains, locus YOL006C, strain TOP1, stronger effect = lower value 0.946 | S. cerevisiae deletion strains, locus YOL012C, strain htz1 1.07 | S. cerevisiae deletion strains, locus YOL147C, strain pex11, stronger effect = lower value 0.966 | S. cerevisiae deletion strains, locus YOR001W, strain rrp6, stronger effect = lower value 1.03 | S. cerevisiae deletion strains, locus YOR061W, strain CKA2, stronger effect = lower value 1.02 | S. cerevisiae deletion strains, locus YOR069W, strain VPS5, stronger effect = lower value 1 | S. cerevisiae deletion strains, locus YOR070C, strain gyp1, stronger effect = lower value 1.02 | S. cerevisiae deletion strains, locus YOR080W, strain dia2, stronger effect = lower value 1.02 | S. cerevisiae deletion strains, locus YOR083W, strain WHI5, stronger effect = lower value 1.01 | S. cerevisiae deletion strains, locus YOR106W, strain vam3, stronger effect = lower value 1.02 | S. cerevisiae deletion strains, locus YOR136W, strain idh2, stronger effect = lower value 0.949 | S. cerevisiae deletion strains, locus YOR144C, strain elg1, stronger effect = lower value 0.988 | S. cerevisiae deletion strains, locus YOR184W, strain ser1, stronger effect = lower value 0.986 | S. cerevisiae deletion strains, locus YOR265W, strain rbl2, stronger effect = lower value 1.01 | S. cerevisiae deletion strains, locus YOR270C, strain vph1, stronger effect = lower value 1.07 | S. cerevisiae deletion strains, locus YOR290C, strain snf2, stronger effect = lower value 1.03 | S. cerevisiae deletion strains, locus YOR316C, strain cot1, stronger effect = lower value 0.983 | S. cerevisiae deletion strains, locus YPL051W, strain arl3, stronger effect = lower value 1.02 | S. cerevisiae deletion strains, locus YPL078C, strain atp4, stronger effect = lower value 1.03 | S. cerevisiae deletion strains, locus YPL106C, strain sse1, stronger effect = lower value 1.03 | S. cerevisiae deletion strains, locus YPL240C, strain hsp82, stronger effect = lower value 1.01 | S. cerevisiae deletion strains, locus YPL241C, strain CIN2, stronger effect = lower value 0.997 | S. cerevisiae deletion strains, locus YPR119W, strain clb2, stronger effect = lower value 0.99 | S. cerevisiae deletion strains, locus YPR141C, strain kar3, stronger effect = lower value 1.01 | S. cerevisiae deletion strains, locus YPR167C, strain met16, stronger effect = lower value 0.957 | S. cerevisiae deletion strains, strain wtn01, stronger effect = lower value 0.97 | S. cerevisiae strains, strain wild type, stronger effect = lower value 1.02
